Screening results: PubChem, National Center for Advancing Translational Sciences (NCATS)
IL1B secr inh: qHTS for Inhibitors of Inflammasome Signaling: IL-1-beta AlphaLISA Primary Screen; THP-1 LPS/ATP IL-1B secretion, AlphaLISA, 16 h; hits give low values; activity change, % at 57.5 µM; 4.7% of 360,000 active; AID 743279, 2014; in the data active means activity change below about -50%; inconclusive means mostly about -30% to -49%; further: on the % scale 0 is the no-effect control and ±100 the full control effect
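Secreted IL-1B measured by AlphaLISA bead assay after 16 h compound exposure of THP-1 cells; compounds (final up to 57.5 uM) added 1 h before LPS (250 ng/mL) and ATP (1.25 mM) stimulation; lower signal means less secretion.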
HepG2 viability: qHTS for Inhibitors of TGF-b: Cytotox Counterscreen | Potency, µM (highest dose often 46.1 µM), for the others: top-dose activity change, negative = cytotoxicity, most hits filed as cytotoxic | AID 588856, 2011 | HepG2 CAGA-GFP viability, ATP luminescence, 18 h | 0.76% of 410,000 active; further: potency means the concentration at half of the fitted maximal effect
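CellTiter-Glo luminescence gave cytotoxicity after 18 hours at 37 degrees C. The cells were HepG2 CAGA-GFP in 1% FBS DMEM, stimulated with 500 pg/mL TGF-beta after compound addition. %Activity was normalised to no-cell wells (complete cell-killing) and DMSO (no toxicity), and curves were fitted and classified.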
S-ASM inh: Inhibitors of Secretory Acid Sphingomyelinase (S-ASM): qHTS; placental ASM, HMU-PC fluorogenic substrate, 60 min; Potency, µM (series often up to 57.5 µM), inactives show top-dose activity change, negative = inhibition, usual class: inhibitors; 0.006% of 340,000 active; AID 504937, 2011; further: potency means the concentration at half of the fitted maximal effect
Target sequence (P17405 47-631 limits assumed): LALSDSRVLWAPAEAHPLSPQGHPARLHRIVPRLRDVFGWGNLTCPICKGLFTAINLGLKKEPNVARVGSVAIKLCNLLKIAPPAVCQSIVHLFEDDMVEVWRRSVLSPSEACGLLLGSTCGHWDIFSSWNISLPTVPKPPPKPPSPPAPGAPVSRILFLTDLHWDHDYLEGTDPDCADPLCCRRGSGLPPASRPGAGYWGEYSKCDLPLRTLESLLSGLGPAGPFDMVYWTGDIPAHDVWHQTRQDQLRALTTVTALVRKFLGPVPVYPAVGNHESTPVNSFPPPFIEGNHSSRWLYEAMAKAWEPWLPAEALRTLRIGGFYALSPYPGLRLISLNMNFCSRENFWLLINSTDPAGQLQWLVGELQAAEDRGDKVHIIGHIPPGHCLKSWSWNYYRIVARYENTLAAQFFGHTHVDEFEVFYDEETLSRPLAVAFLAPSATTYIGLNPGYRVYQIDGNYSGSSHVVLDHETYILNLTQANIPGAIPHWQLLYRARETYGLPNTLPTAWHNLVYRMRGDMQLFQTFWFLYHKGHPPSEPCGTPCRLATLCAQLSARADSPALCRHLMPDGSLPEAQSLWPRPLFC
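Steps: dispense placental human ASM, pin compound, wait 10 min at room temperature, add HMU-PC0 substrate at 9 uM final, incubate 60 min at 37 °C, add stop solution raising pH to 10, read fluorescence.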
DT40 TDP1 no CPT: qHTS for Inhibitors of human tyrosyl-DNA phosphodiesterase 1 (TDP1): qHTS in cells in absence of CPT | DT40 Tdp1-/- hTDP1 cells, no CPT, ATP luminescence, 48 h | Potency, µM (top dose mostly 46.2 µM), for inactives: top-dose activity change, negative = growth inhibition, hits mostly inhibitors | 15% of 420,000 active | AID 686978, 2013; further: potency means the concentration at half of the fitted maximal effect; on the % scale 0 is the no-effect control and ±100 the full control effect; nearly all actives have a fitted effect of over 55% in size
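No-CPT arm: Tdp1-/-;hTDP1 DT40 cells (400/well) plus compounds, incubated ≥48 hr at 37 °C. Readout CellTiter-Glo luminescence.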
TDP1 cell CPT: qHTS for Inhibitors of human tyrosyl-DNA phosphodiesterase 1 (TDP1): qHTS in cells in presence of CPT; chicken DT40 Tdp1-/-;hTDP1 cells + 20 nM CPT, ATP luminescence, 48 h; Potency, µM (highest dose often 46.2 µM), inactives show at the top dose activity change, negative = growth inhibition, actives largely listed as inhibitors; 12% of 420,000 active; AID 686979, 2013; further: potency means the concentration at half of the fitted maximal effect; on the % scale 0 is the no-effect control and ±100 the full control effect; nearly all actives have a fitted effect of over 55% in size
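Cell growth measured by CellTiter-Glo luminescence after a minimum 48 h, 37 C compound exposure with 20 nM CPT in Tdp1-knockout DT40 cells stably expressing hTDP1, seeded 400/well; qHTS titration format.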
TGFb SMAD3 inh: qHTS for Inhibitors of TGF-b; Potency, µM (series often up to 46.1 µM), for the others: at the top dose activity, negative = inhibition, usual class: inhibitors; HepG2 CAGA-GFP TGF-b/SMAD3 reporter, GFP fluorescence, 18 h; TGF-beta stimulated, 500 pg/mL final; AID 588855, 2011; 1.2% of 410,000 active; further: potency means the concentration at half of the fitted maximal effect; on the % scale 0 is the no-effect control and ±100 the full control effect; nearly all actives have a fitted effect of over 65% in size
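Inhibition of TGF-beta-driven CAGA-GFP reporter expression in HEPG2 cells is measured by cellular GFP fluorescence after 18 h stimulation with 500 pg/mL recombinant TGF-beta in 1% FBS medium at 37 degrees C.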
* marks the source's active call; other numbers are inactive results; ? = inconclusive; . = not tested or not shown. An excerpt weighted towards active compounds, which were near 19% of everything screened. Unless noted, the call rests on the fitted dose curve; in most records, active means well fitted curve in the direction sought with a large enough effect; inconclusive means small, poorly fitted or top-dose-only effect, or another doubt; inactive means no such curve, though single readings can be large; an effect the other way counts as inactive or inconclusive.

SMILES | IL1B secr inh | HepG2 viability | S-ASM inh | DT40 TDP1 no CPT | TDP1 cell CPT | TGFb SMAD3 inh
O=C(COC(=O)CCCN1C(=O)c2cccc3cccc(c23)C1=O)Nc1ccc(Cl)cc1 | 3 | -11% | -14% | 2% | 13% | 2%
CCCCC[C@@H](C)N1C[C@@H](COCc2ccccc2)Oc2cc(N3CCC[C@H]3CO)ccc2S1(=O)=O | 0 | . | . | ? | ? | .
COc1cccc(NC(=O)c2cc3c(-c4ccc(Cl)cc4)nn(C)c3s2)c1 | . | -45% | . | 15µM* | ? | -8%
Cc1ccc(OC(=O)CSc2nnc(-c3cccs3)o2)cc1C | . | 6% | . | -13% | -21% | -5%
NNC(=O)CS(=O)(=O)CS(=O)(=O)CC(=O)NN | 29 | 17% | 2% | -15% | 18% | -3%
C#Cc1ccc([C@H]2C=C(C(=O)N3CCN(Cc4ccccc4)CC3)O[C@@H](OCc3ccc(CO)cc3)C2)cc1 | -23 | -19% | -2% | 18µM* | 16µM* | -24%
O=[N+]([O-])c1cccc(-c2c(-c3ccccc3)ncc3cc(F)ccc23)c1 | 20 | -30% | -6% | 21µM* | 8.2µM* | ?
O=C(O)c1ccccc1C(=O)N1CC=C(c2ccccc2)CC1 | 21 | 3% | 6% | 26µM* | ? | -23%
CCn1nc(C)cc1C(=O)NC1CCCc2c1cnn2-c1ccc(C)c(C)c1 (stereo unspecified) | 24 | -6% | -3% | ? | ? | ?
O=C(Nc1nc2c(F)cc(F)cc2s1)c1ccc([N+](=O)[O-])o1 | 0 | -25% | 2% | 10µM* | 15µM* | -1%
O=C(O)c1ccccc1C(=O)NCCc1c(C(=O)O)[nH]c2ccc(Cl)cc12 | 6 | -4% | 3% | 29% | 3% | -7%
CCN1C(=O)[C@H]2[C@@H](c3ccc(-c4ccc(OC)cc4)cc3)N[C@@](C)(C(=O)OC)[C@H]2C1=O | 9 | 2% | -5% | ? | ? | 25%
Cc1ccc2cc(C#N)c(SCC(=O)N3CCCc4ccccc43)nc2c1 | 0 | -4% | 1% | -4% | 13% | -5%
CN(C)CCC(Oc1ccccc1OCc1ccccc1)c1ccccc1 (stereo unspecified) | -90* | -53% | -2% | 16µM* | ? | 0%
COc1cccc2c1C(=O)c1c(O)c3c(c(O)c1C2=O)CC(O)(C(C)=O)CC3OC1CC(O)C(O)C(C)O1 (stereo unspecified) | -103* | -32% | -11% | 0.82µM* | 1.2µM* | -19%
CCS(=O)(=O)c1ncc(Cl)c(C(=O)NCc2ccc(OC)cc2)n1 | . | 5.6µM* | . | -100% | 1.6µM* | 3.2µM*
O=c1[nH]c(=O)n(Cc2ccco2)c2c1C(C(F)(F)F)(C(F)(F)F)N=C(C1CCCCC1)N2 | 6 | -75% | 2% | -18% | ? | 16%
N#CC1=C(SCC(=O)NC2CCCCC2)NC(=O)CC1c1ccco1 (stereo unspecified) | -4 | 8% | 1% | -17% | ? | 3%
CC1(C)CC2(CC(c3ccccc3F)c3cc(Cl)c(O)cc3O2)NC(=S)N1 (stereo unspecified) | -4 | -2% | -3% | 3.7µM* | 2.1µM* | -45%
COCCN1C(=O)CCC1(C)C(=O)Nc1ccc2ccccc2c1 (stereo unspecified) | 20 | -2% | . | 16% | 0% | -26%
Cc1oc(-c2ccc(Cl)cc2)nc1CN1CCCC(C(=O)NCc2cccnc2)C1 (stereo unspecified) | -72* | -21% | -1% | 12µM* | 9.2µM* | ?
COc1cccc(NC(=O)COC(=O)c2c(C)nn(-c3ccccc3)c2C)c1 | -56* | -6% | 0% | -24% | ? | -19%
